# The campaign covered roughly 5,400 compounds. About 190 (3.5%) showed an effect of 50% or more. Only a selection was taken, and strong results are over-represented in it overall. Positions of bridges follow the written chain, without caps; N, C: chain ends. Non-standard residues stand in square brackets, D forms with d. Residues, ends and D or L forms follow the SMILES beside them. *: point of attachment. NMeF = CN[C@@H](Cc1ccccc1)C(=O)O; X1 = CCC(C)C(N)C1=NC(C(=O)*)CS1; dOrn = NCCC[C@@H](N)C(=O)O
# System: Vero-E6
# Assay: primary screen, phospholipidosis by LipidTOX staining; higher = more effect of the substance
# Details: 10 µM
# Outline: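 Single-concentration screen at 10 μM, with DMSO 0.1 v/v % and amiodarone 10 μM as controls. Read-out is LipidTOX Red phospholipid staining, which tolerates aldehyde fixation, in Vero-E6 cells.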
row,SMILES,result_ITMP [%]
1,COc1ccc(-c2ccc3c(N4CCOCC4)nc(N4C[C@@H](C)O[C@@H](C)C4)nc3n2)cc1CO,1.47
2,CC(=O)OCC1=C(C(=O)[O-])N2C(=O)[C@@H](NC(=O)CCCC(N)C(=O)[O-])C2SC1 (stereo partly drawn),1.34
3,CCC(C)C(N)C1=NC(C(=O)N[C@@H](CC(C)C)C(=O)N[C@H](CCC(=O)[O-])C(=O)N[C@H](C(=O)N[C@H]2CCCCNC(=O)[C@H](CC(N)=O)NC(=O)[C@@H](CC(=O)[O-])NC(=O)[C@@H](Cc3cnc[nH]3)NC(=O)[C@@H](Cc3ccccc3)NC(=O)[C@@H]([C@H](C)CC)NC(=O)[C@@H](CCCN)NC2=O)[C@@H](C)CC)CS1 (stereo partly drawn) (X1-L[dE]IK[dOrn][dI][dF][dH][dD]N; lactam 4-C),-3.81
4,C[N@+]12CCCC[C@@H]1CCC(=C(c1cccs1)c1cccs1)C2 (racemic),-3.77
5,NC(=O)OCCCc1ccccc1,-6.09
6,CCN1CCN(Cc2ccc(Nc3ncc(F)c(-c4cc(F)c5nc(C)n(C(C)C)c5c4)n3)nc2)CC1,76.7
7,O=C1Nc2ccc(Cl)c3c2C1(CCCCN1CC=C(c2ccc(Cl)cc2)CC1)CCC3 (stereo not drawn),70.2
8,CN1C2CC(O)[C@H]1C[C@@H](OC(=O)[C@H](CO)c1ccccc1)C2 (mixture of isomers),-3.11
9,Nc1ccc(C(=O)[O-])c(O)c1,-0.28
10,CN(C)CCC=C1c2ccccc2CCc2ccccc21,39.7
11,CN1CC[C@@H]2CN3CCc4cccc(c43)[C@@H]2C1,5.83
12,CCSc1ccc2c(c1)N(CCCN1CCN(C)CC1)c1ccccc1S2,59.1
13,NC1=N[C@H]2[C@H](CCCCC(=O)O)SC[C@H]2N1,-5.63
14,COc1ccccc1N1CCN(CCCCNC(=O)c2ccc3ccccc3c2)CC1,34.4
15,Oc1ncc(F)cn1,-8.73
16,C[C@H]1CC2C([C@@H](O)C[C@@]3(C)C2CC[C@]3(O)C(=O)COC(=O)CCC(=O)[O-])[C@@]2(C)C=CC(=O)C=C12 (stereo partly drawn),-6.49
17,COc1cc2c(cc1F)C(c1ccccc1Cl)=NC1=C(C)NNC1=N2,-1.52
18,CCOC(=O)[C@H](C)C[C@@H](Cc1ccc(-c2ccccc2)cc1)NC(=O)CCC(=O)[O-],0.47
19,Fc1ccc(-n2cc(CCCCN3CCC4(CC3)OCc3ccccc34)c3ccccc32)cc1,26.9
20,COc1cc(N)c(Cl)cc1C(=O)OCCN1CCCCC1,-1.25
21,COc1ccc2c(C)nc(Nc3nc(=O)c(C)c(C)[nH]3)nc2c1,0.3
22,CSCC[C@H](NC(=O)[C@H](CC(C)C)NC(=O)[C@@H](Cc1c[nH]c2ccccc12)NC(=O)[C@H](Cc1ccccc1)N(C)C(=O)[C@@H](Cc1c[nH]c2ccccc12)NC(=O)[C@@H](N)CCCN=C(N)N)C(N)=O (H-R[dW][NMeF][dW]LM-NH2),-1.85
23,COc1ccc(CCN)cc1OC,-4.61
24,O=C(NN1C(=O)[C@@H]2[C@@H]3C=C[C@@H]([C@H]4C[C@@H]34)[C@@H]2C1=O)c1ccc(C(F)(F)F)cc1,-0.89
25,CCn1c2ccccc2c2cc(CNC)ccc21,73.3

row,SMILES,result_ITMP [%]
1,COc1cc2cc(c1Cl)N(C)C(=O)C[C@H](OC(=O)C(C)C)[C@]1(C)O[C@H]1[C@H](C)[C@@H]1C[C@@](O)(NC(=O)O1)[C@H](OC)/C=C/C=C(\C)C2,-0.8
2,CN1[C@@H]2CC[C@H]1C[C@@H](OC(=O)N1Cc3ccccc3NC1=O)C2,-1.56
3,OC1(c2ccc(Cl)c(C(F)(F)F)c2)CCN(CCCC(c2ccc(F)cc2)c2ccc(F)cc2)CC1,36.2
4,Cn1nccc1Nc1nccc(-c2ccn([C@H](CO)c3ccc(Cl)c(F)c3)c(=O)c2)n1 [R4A_0003897_001 / SPE_A20830788],1.66
5,C[C@@H]1[C@H](O)[C@@H](C)/C=C/C=C/C=C/C=C/C=C/C=C/C=C/[C@H](O[C@@H]2O[C@H](C)[C@@H](O)[C@H](N)[C@@H]2O)C[C@@H]2O[C@](O)(C[C@@H](O)C[C@@H](O)[C@H](O)CC[C@@H](O)C[C@@H](O)CC(=O)O[C@H]1C)C[C@H](O)[C@H]2C(=O)O,0.23
6,COc1cc2c(Nc3ccc(Cl)c(Cl)c3F)ncnc2cc1OC[C@@H]1C[C@@H]2CN(C)C[C@@H]2C1,55.5
7,O=C(O)C[CH2][Ge](=[O])[O][Ge](=[O])[CH2]CC(=O)O,-3.6
8,CN(C)CC/C=C1\c2ccccc2CSc2ccccc21,43.7
9,c1ccc(Cn2c(N3CCNCC3)nc3ccccc32)cc1,51.9
10,CCOc1ccc(-c2nc(-c3cccc4c3CCC4NCCO)no2)cc1OCC (stereo not drawn),108
11,O=C1NCN(c2ccccc2)C12CCN(CCCC(c1ccc(F)cc1)c1ccc(F)cc1)CC2,1.98
12,CC(C)(COP(=O)([O-])OP(=O)([O-])OC[C@H]1O[C@@H](n2cnc3c(N)ncnc32)[C@H](O)[C@@H]1OP(=O)([O-])O)[C@@H](O)C(=O)NCCC(=O)NCCS,-4.31
13,CN(C)CCCN1c2ccccc2Sc2ccccc21,37.7
14,CC[C@H]1[C@@H](O)[C@@H]2[C@H](CC[C@]3(C)[C@@H]([C@H](C)CCOS(=O)(=O)[O-])CC[C@@H]23)[C@@]2(C)CC[C@@H](O)C[C@@H]12,-1.93
15,CC(=O)O[C@H]1CC[C@@]2(C)C(=CCC3C2CC[C@]2(C)C(=O)CCC32)C1 (stereo partly drawn),0.97
16,COc1cc(N2CCC(N3CCN(C)CC3)CC2)ccc1Nc1ncc(Cl)c(Nc2ccccc2P(C)(C)=O)n1,-0.55
17,c1ccc(CCCN2CCN(CCOC(c3ccccc3)c3ccccc3)CC2)cc1,15
18,O=c1nc[nH]c2c1cnn2[C@@H]1O[C@H](CO)[C@@H](O)[C@H]1O,2.43
19,CN1CCN(Cc2ccc(Nc3ncc(Cl)c(Nc4ccccc4S(=O)(=O)N(C)C)n3)cc2)CC1,1.65
20,COc1cc(C)c2c(Oc3cccc(C(F)(F)F)c3)c(OC)cc(NC(C)CCCN)c2n1 (stereo not drawn),51.6
21,Cn1ncc(Cl)c1-c1cc(C(=O)N[C@H](CN)Cc2cccc(F)c2)sc1Cl,69.5
22,CCCCOc1cc(C(=O)OCCN(CC)CC)ccc1N,18.9
23,CCCCCCCCC(=O)N[C@H](CN1CCCC1)[C@H](O)c1ccc2c(c1)OCCO2,63.4
24,CC1=CC(=O)[N-]S(=O)(=O)O1,-5.65
25,O=C(CCc1ccncc1)NNC(=O)N1Cc2ccccc2Oc2ccc(Cl)cc21,-1.3

row,SMILES,result_ITMP [%]
1,CC(NCCC(c1ccccc1)c1ccccc1)c1ccccc1 (stereo not drawn),43.7
2,CN1CCN(c2ccc(-c3cccc(CN4CCOCC4)c3)cc2NC(=O)c2c[nH]c(=O)cc2C(F)(F)F)CC1,-0.45
3,CN1CCC(COc2cnc(-c3cccc(Cn4nc(-c5cccc(C#N)c5)ccc4=O)c3)nc2)CC1,2.15
4,CN1CCN(c2cc(-c3ccccc3)nc(N)n2)CC1,5.46
5,Nc1nc2[nH]nnc2c(=O)[nH]1,1.34
6,N[C@@H](CSS(=O)(=O)[O-])C(=O)O,-1.62
7,CC(C(=O)O)c1ccc(C(=O)c2cccs2)cc1 (stereo not drawn),-0.4
8,O=C(CCCN1CCC(O)(c2ccc(Cl)cc2)CC1)c1ccc(F)cc1,3.22
9,C=CCCCCCCCCC(=O)[O-],1.9
10,Cc1ccc(-c2n[nH]c3c2C(c2cccc(O)c2)N(c2ccc(C(=O)O)cc2)C3=O)cc1 (stereo not drawn),0.62
11,C[C@@H]1CN(CCCn2c3ccccc3c3ccccc32)C[C@H](C)N1,99.9
12,O=C(O)c1ccccc1C(=O)Nc1ccc(-c2ccccc2)cc1,-1.06
13,NC(=O)C1CCCc2c1[nH]c1ccc(Cl)cc21 (stereo not drawn),-0.07
14,O=C(O)COc1nn(Cc2ccccc2)c2ccccc12,0
15,CC[C@]1(O)C[C@H]2C[N@](CCc3c([nH]c4ccccc34)[C@@](C(=O)OC)(c3cc4c(cc3OC)N(C)[C@H]3[C@@](O)(C(N)=O)[C@H](O)[C@]5(CC)C=CCN6CC[C@]43[C@@H]65)C2)C1,9.74
16,O=C(CN1C2=NCCN2c2ccccc21)c1ccc(-c2ccccc2)cc1,53.9
17,C(=C\c1ccccc1)/CN1CCN(CCOC(c2ccccc2)c2ccccc2)CC1,7.08
18,O=C(NCCN1CCC2(CC1)C(=O)NCN2c1cccc(F)c1)c1ccc2ccccc2c1,55.1
19,CSc1ccccc1Nc1nc(N2CCNCC2)nc2c(NCC3CC3)ncnc12,79.3
20,C[C@@H](O[C@H]1OCCN(Cc2nn[nH]c2CN(C)C)[C@H]1c1ccc(F)cc1)c1cc(C(F)(F)F)cc(C(F)(F)F)c1,71.2
21,CN(CC[C@@H](Oc1ccc(-c2ccccc2)cc1)c1ccc(F)cc1)CC(=O)O,0.25
22,OCCN1CCN(CCCN2c3ccccc3Sc3ccc(Cl)cc32)CC1,84.7
23,CN(C)CCCN1c2ccccc2CCc2ccc(Cl)cc21,47.3
24,CC(C)CCC[C@@H](C)[C@H]1CC[C@H]2[C@@H]3CCC4=CC(=NO)CC[C@]4(C)[C@H]3CC[C@]12C,-0.61
25,CCN(CC)CCNC(=O)COc1ccc(OC)cc1,-4.1

# From publication PMC13083723 (Patterns, 2026)
